From PubChem
HEK293 tox = cytotoxicity counter-screen for GLP-1 receptor inverse agonists; HEK293 cAMP-luciferase reporter cells, luminescence, 24 h; Potency, µM (highest dose often 38.3 µM), for the others: at the highest dose activity change, negative = inhibition, actives largely listed as inhibitors; 410,000 tested, 0.13% active;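 note: loss of luciferase light is scored as toxicity; potency is the fitted concentration of half-maximal effect; % is set by controls: 0 for no effect and ±100 for the full control effect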
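Luminescence readout: signal drop marks cytotoxicity. Plated cells grew 12 h at 37 °C, 5% CO2, received 23 nL compound for 24 h, then got luciferase reagent, read after 12 min at RT.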
GLP-1R agonist = GLP-1 receptor (human) agonism | P43220 | HEK293 GLP-1R CRE-luciferase, luminescence, 4-6 h; cells express a hypersensitive GLP-1R form | Potency, µM (titrated, usually from 45.6 µM), for the others: at the highest dose activation, hits mostly activators | 380,000 tested, 0.007% active | AID 624172; note: potency is the fitted concentration of half-maximal effect; % of control where 0% means no effect
Target sequence (P43220 whole entry, looked up): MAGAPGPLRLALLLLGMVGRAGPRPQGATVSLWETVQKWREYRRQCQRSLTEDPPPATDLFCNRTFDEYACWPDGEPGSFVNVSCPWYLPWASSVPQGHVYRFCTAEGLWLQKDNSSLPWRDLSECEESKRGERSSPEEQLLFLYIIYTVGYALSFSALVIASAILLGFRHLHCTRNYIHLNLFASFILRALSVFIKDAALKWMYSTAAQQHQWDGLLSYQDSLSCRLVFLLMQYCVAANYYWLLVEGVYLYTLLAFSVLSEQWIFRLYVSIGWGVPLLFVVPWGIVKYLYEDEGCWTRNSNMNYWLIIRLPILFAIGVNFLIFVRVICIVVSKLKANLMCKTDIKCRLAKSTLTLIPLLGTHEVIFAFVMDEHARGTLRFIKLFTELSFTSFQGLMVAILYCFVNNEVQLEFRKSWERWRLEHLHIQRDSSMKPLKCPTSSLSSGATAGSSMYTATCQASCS
mIDH1 inhibitor = human IDH1 R132H inhibition; O75874; IDH1-R132H enzyme, NADPH consumption, diaphorase/resazurin fluorescence; Potency, µM (titrated, usually from 76.6 µM), for the others: top-dose activity change, negative = inhibition, usual class: inhibitors; 390,000 tested, 0.093% active; AID 602179; note: potency is the fitted concentration of half-maximal effect; % is set by controls: 0 for no effect and ±100 for the full control effect; nearly all actives have a fitted effect of over 65% in size
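IDH1-R132H (0.5 ug/mL) preincubated 30 min with compound, then NADPH (0.016 mM) and alpha-KG (2 mM) added; 80 min at RT, pH 7.5. Remaining NADPH coupled via diaphorase/resazurin to fluorescence (540/590 nm); concentration-response curves normalized to no-enzyme control.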
LDHA inh = inhibitors of human lactate dehydrogenase A; P00338; purified LDHA, NADH/diaphorase-resazurin fluorescence; active compounds read low; activity change, % (values are at about 110 or 230 µM); 480,000 tested, 0.15% active; AID 1347041; in the data active = activity change below about -30%; inconclusive = mostly about -25% to -30%;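 note: plate controls were DMSO wells for no effect and wells without enzyme for full effect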
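LDH5 2 nM; NADH 0.06 mM, pyruvate 0.2 mM; 200 mM Tris pH 7.4, EDTA, Tween-20; 5 min RT. Detection: diaphorase 0.133 mg/mL + resazurin 37 µM, fluorescence ex540/em590 at 0 and 20 min; normalized to enzyme-free and DMSO wells.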
PTHR1 ag = PTHR1 (human) receptor agonism; AID 743266; 410,000 tested, 0.075% active; HEK293 GP2 PTHR1 cells, GloSensor cAMP luminescence, 1 h; Potency, µM (doses to about 115 µM), for inactives: at the top dose activation, most hits filed as activators; Q03431; note: potency is the fitted concentration of half-maximal effect; nearly all actives have a fitted effect of over 55% in size
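HEK-293-derived GP2 cells expressing PTHR1 and a GloSensor cAMP reporter, 3,000/well, plated overnight, given luciferin plus IBMX (each 0.5 mM as added) for 1 h at 37 °C, then compound for 1 h at 37 °C. Luminescence was read after 15 min at room temperature.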
GLP1R inv ag = GLP-1 receptor (human) inverse agonism; P43220; HEK293 GLP-1R CRE-luciferase, luminescence, 24 h; GLP-1R form is constitutively active; Potency, µM (highest dose often 38.3 µM), without a hit: at the top dose activity change, negative = inhibition, actives largely listed as inhibitors; 410,000 tested, 1.6% active; AID 624417; note: potency is the fitted concentration of half-maximal effect; % is set by controls: 0 for no effect and ±100 for the full control effect; nearly all actives have a fitted effect of over 55% in size
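HEK293 cells stably co-expressing a cAMP-responsive luciferase reporter and constitutively active GLP-1R were seeded, incubated 12 h, then exposed to compounds for 24 h at 37 C. Luminescence was read 12 min after detection reagent; inverse agonists lower signal.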
An asterisk follows results filed as active; [ ] = remark or other dose. In the library only some 1.7% were active in any assay of this set; here they are far more common. Unless noted, calls come from the whole dose curve; as a rule, active = well fitted curve in the direction sought with a large enough effect; inconclusive = small, poorly fitted or top-dose-only effect, or another doubt; inactive = no such curve, though single readings can be large; an effect the other way counts as inactive or inconclusive.

What do the screens show for `Cc1cc(=O)oc2c1ccc1oc(/C(=N/O)c3ccccc3)c(-c3ccccc3)c12`?
LDHA inh: 13

What do the screens show for `Cc1ccc2cc3c(NS(=O)(=O)c4cccc5nonc45)nn(CC(C)C)c3nc2c1`?
HEK293 tox: -24%; GLP-1R agonist: -3%; mIDH1 inhibitor: -8%; LDHA inh: -8; PTHR1 ag: -15%; GLP1R inv ag: 10µM*

Results for COc1cc(CN(C)CCc2ccccn2)cc(OC)c1OC ?
HEK293 tox: -18%; GLP-1R agonist: -7%; mIDH1 inhibitor: 3%; LDHA inh: -31*; PTHR1 ag: -38%[57.5 µM]; GLP1R inv ag: -11%

Results for COc1ccccc1-c1sc2ccccc2c1-c1ccc2c(c1)OCO2 ?
HEK293 tox: 2%; GLP-1R agonist: 3%; mIDH1 inhibitor: -5%; LDHA inh: -7; PTHR1 ag: -27%; GLP1R inv ag: 10µM*

What do the screens show for `COc1ccc(Cl)cc1NC(=O)CN(C)CC(=O)Nc1ccc(C)cc1Br`?
HEK293 tox: -11%; GLP-1R agonist: 21%; mIDH1 inhibitor: 5%; LDHA inh: -3; PTHR1 ag: -30%; GLP1R inv ag: 7.9µM*

How did COc1cccc(NC(=O)C(c2ccccc2)N2CCCCC2)c1 (stereo unspecified) do in these assays?
HEK293 tox: -2%; GLP-1R agonist: 6%; mIDH1 inhibitor: 5%; LDHA inh: -4; PTHR1 ag: inactive; GLP1R inv ag: inconclusive

What do the screens show for `Cc1ccc(NC(=O)CSc2nc3cc([N+](=O)[O-])ccc3o2)cc1C`?
LDHA inh: -5

What do the screens show for `Cc1ccccc1NC1=C/C(=N\S(=O)(=O)c2ccc(C(=O)O)cc2)c2ccccc2C1=O`?
HEK293 tox: inconclusive; GLP-1R agonist: -2%; mIDH1 inhibitor: 21%; LDHA inh: 58; PTHR1 ag: -31%; GLP1R inv ag: 8.9µM*

What do the screens show for `CC(CN1CCOCC1)OC(=O)c1cccc(F)c1` (stereo unspecified)?
LDHA inh: -4

What do the screens show for `Cc1ccc(C)c(N2CCN(C(=S)Nc3ccc4nc(N5CCN(C)CC5)cc(C)c4c3)CC2)c1`?
HEK293 tox: -14%; GLP-1R agonist: 8%; mIDH1 inhibitor: 0%; LDHA inh: 0; PTHR1 ag: inactive; GLP1R inv ag: 2.5µM*

What do the screens show for `CN1OC[C@@H]2CN(Cc3cc(Cl)cc(Cl)c3)[C@H](c3cccc(-c4ccc(C#N)cc4)c3)C[C@@H]21`?
HEK293 tox: 0%; GLP-1R agonist: 3%; mIDH1 inhibitor: -15%; LDHA inh: -31*; PTHR1 ag: -5%; GLP1R inv ag: -6%

How did CC(C)c1cc(C(C)C)c(S(=O)(=O)N2c3ccccc3[C@@]3(Br)C[C@H]4C(=O)N[C@@H](Cc5ccccc5)C(=O)N4[C@@H]23)c(C(C)C)c1 do in these assays?
HEK293 tox: 5%; GLP-1R agonist: -5%; mIDH1 inhibitor: 11%; LDHA inh: -1; PTHR1 ag: -28%; GLP1R inv ag: 5.6µM*

What do the screens show for `CCCN1C(=O)c2[nH]nc(-c3ccccc3O)c2C1c1ccc(OCc2ccccc2)c(OC)c1` (stereo unspecified)?
HEK293 tox: -10%; mIDH1 inhibitor: -26%; LDHA inh: 1; PTHR1 ag: inactive; GLP1R inv ag: inconclusive

Results for O=C(Nc1ccccc1F)c1nc(S(=O)(=O)Cc2ccccc2F)ncc1Cl ?
HEK293 tox: inconclusive; mIDH1 inhibitor: 0%; LDHA inh: 4; PTHR1 ag: -49%; GLP1R inv ag: 11µM*

Results for CCC(C)Oc1ccc(C2CC(=O)NC3=C2C(=O)CC(C)(C)C3)cc1 (stereo unspecified) ?
LDHA inh: 6

Results for COc1ccc(NC(=S)N2CCN(C(c3ccccc3)c3ccccc3)CC2)c(OC)c1 ?
HEK293 tox: 11%[7.66 µM]; GLP-1R agonist: 3%; mIDH1 inhibitor: -1%; LDHA inh: -7; PTHR1 ag: -24%; GLP1R inv ag: inconclusive

Results for CC(C)COC(=O)N(C)c1ccc(C(O)(C(F)(F)F)C(F)(F)F)cc1 ?
HEK293 tox: 4%; GLP-1R agonist: 10%; mIDH1 inhibitor: 3%; LDHA inh: 0; PTHR1 ag: -30%; GLP1R inv ag: 8.9µM*

How did Cc1ccc(C)c(-c2cc(C(=O)Nc3nncs3)c3ccccc3n2)c1 do in these assays?
LDHA inh: -3

Results for O=C(Nc1cccc(Br)c1)c1ccc(CN2CCc3ccccc3C2)cc1 ?
HEK293 tox: -15%; GLP-1R agonist: 1%; mIDH1 inhibitor: -2%; LDHA inh: -11; PTHR1 ag: -79%; GLP1R inv ag: 2.2µM*

How did CCOc1ccc(NC(=O)CC2Sc3ccccc3NC2=O)cc1 (stereo unspecified) do in these assays?
LDHA inh: 13

What do the screens show for `CCc1nc(C)ccc1OCC(=O)O`?
HEK293 tox: -14%; GLP-1R agonist: -19%; mIDH1 inhibitor: 0%; LDHA inh: -7; PTHR1 ag: -15%; GLP1R inv ag: 2%

How did O=C(Cn1c(=O)oc2cc(S(=O)(=O)N3CCCCC3)ccc21)NCc1ccc(F)cc1 do in these assays?
HEK293 tox: 6%; mIDH1 inhibitor: -2%; LDHA inh: 3; PTHR1 ag: -69%; GLP1R inv ag: inconclusive

Results for COc1ccc(N=C(c2ccccc2)c2c(C)[nH]n(-c3ccccc3)c2=O)c(OC)c1 ?
HEK293 tox: 10%; GLP-1R agonist: 10%; mIDH1 inhibitor: 10%; LDHA inh: -2; PTHR1 ag: -6%; GLP1R inv ag: 7.9µM*

Results for O=C(c1cccc(Cl)c1)N1CCN(Cc2ccc3c(c2)OCO3)CC1 ?
HEK293 tox: -10%; GLP-1R agonist: 3%; mIDH1 inhibitor: 2%; LDHA inh: -1; PTHR1 ag: inactive; GLP1R inv ag: inconclusive

Results for COc1ccc(C=Cc2ccc3ccccc3n2)c(OC)c1 ?
HEK293 tox: 121%; GLP-1R agonist: -5%; mIDH1 inhibitor: 12%; LDHA inh: -2; PTHR1 ag: -14%; GLP1R inv ag: 4.5µM*

What do the screens show for `O=C(NCc1ccc(F)cc1)c1ccccc1OCc1ccccc1`?
HEK293 tox: 4%; GLP-1R agonist: 20%; mIDH1 inhibitor: 2%; LDHA inh: -8; PTHR1 ag: -10%; GLP1R inv ag: 10µM*

What do the screens show for `COc1cc(NC(=O)C(=O)NC(C)C)ccc1N1CCCCS1(=O)=O`?
LDHA inh: -11

What do the screens show for `O[C@H]1C[C@H](c2ccccc2)N(CC2CCCCC2)C[C@@H]1n1cc(C2CC2)nn1`?
HEK293 tox: inconclusive; GLP-1R agonist: -2%; mIDH1 inhibitor: -2%; LDHA inh: 5; PTHR1 ag: -25%; GLP1R inv ag: 10µM*
